Assay results published in the supplement of paper PMC12494721.
Structures can show the parent of a compound that is named as a salt.

These compounds were tested on Klebsiella aerogenes DSM 30053 (assay: fold change of Cadaverine concentration vs plate DMSO controls (fold change (ratio)); higher = more amine produced, active = hit call of the paper (significant change in both replicates, either direction)). Settings: incubation time: 27 h, anaerobic, 37 °C;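 for the amine columns active = adjusted P below 0.05 in both replicates with a change the same way and a mean fold change under 0.8 or over 1.25; inactive = the rest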.
Method in brief: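 Anaerobic mGAM cultures of four gut bacterial strains were grown at 37 °C for 27 h in 80 µL wells, starting at OD 0.1 before 1:1 dilution. Compounds were at 20 µM final (sweeteners 50 µM). Whole cultures were extracted with cold acetonitrile/methanol containing 0.1% formic acid and centrifuged. Amines were quantified by LC–triple-quadrupole MS (dynamic MRM) against external calibration curves and drift-corrected within batch. Each value is the fold change versus plate DMSO controls, averaged over 2 biological replicates.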

Fold change of Cadaverine concentration, inactive:
Oc1c(Cl)cc(Cl)cc1Sc1cc(Cl)cc(Cl)c1O [Bithionol] (20 µM) 1.01, CO[C@@]1(NC(=O)C2SC(=C(C(N)=O)C(=O)O)S2)C(=O)N2C(C(=O)O)=C(CSc3nnnn3C)CS[C@@H]21 (some centres undefined) [Cefotetan] (20 µM) 1.1, N#CC(c1ccc(Cl)cc1)c1c(Cl)cc(-n2ncc(=O)[nH]c2=O)cc1Cl (centres undefined) [Diclazuril] (20 µM) 1.03, CN(C)CCCN1c2ccccc2Sc2ccc(C(F)(F)F)cc21 [Triflupromazine hydrochloride] (20 µM) 1.01, CCC(=O)OCC(=O)[C@@]1(OC(=O)CC)[C@@H](C)C[C@H]2[C@@H]3CCC4=CC(=O)C=C[C@]4(C)[C@@]3(Cl)[C@@H](O)C[C@@]21C [Beclomethasone dipropionate] (20 µM) 0.995, O=C1CN(/N=C/c2ccc(-c3ccc([N+](=O)[O-])cc3)o2)C(=O)N1 [Dantrolene sodium salt] (20 µM) 0.99, CC(C)(C(=O)O)c1ccc(C(O)CCCN2CCC(C(O)(c3ccccc3)c3ccccc3)CC2)cc1 (centres undefined) [Fexofenadine hydrochloride] (20 µM) 1.01, C[C@H]1[C@@H](O)O[C@@H]2O[C@@]3(C)CC[C@H]4[C@H](C)CC[C@@H]1[C@@]24OO3 [Artenimol] (20 µM) 1.01, CC(C)(C)NC[C@H](O)COc1ccccc1C1CCCC1 [Penbutolol sulfate] (20 µM) 0.98
